In PubChem BioAssay AID463095 (Sanford-Burnham Center for Chemical Genomics, 2010):
Some of the results follow. Activity calls are given as the source filed them.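 Rule for the calls: active = proliferation increase above 40% at any of the four tested concentrations; inactive = the rest.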

Experiment: MIN6 insulinoma cell replication enhancers – MIN6 cells, mouse, confirmation (AID 463095)
Conditions: MIN6 beta-cell proliferation, ATPlite luminescence, 48 h, cells kept in 0.2% serum, scaled between 0.2% and 10% serum; series mostly up to 50 µM; proliferation increase: at the top concentration

Proliferation increase, inactive:
COc1ccc(-c2nnn(Cc3nc(N)nc(N4CCCCC4)n3)n2)cc1 -6.3%
Cc1ccc(C(=O)Nc2ccc(NC(=O)c3cccs3)cc2)c(C)c1 -3.4%
CCn1c(=O)c([N+](=O)[O-])c(NCc2ccc3c(c2)OCO3)c2ccccc21 -0.2%
Cc1nn(C(C)C(=O)NCCC2=CCCCC2)c(=O)c2nn(-c3ccccc3)c(C)c12 (stereo unspecified) -5.8%
CC/C(=N/Nc1ccccc1)c1cnnc(SC)n1 -0.4%
O=S(=O)(NCCOc1cccc2cccnc12)c1ccc(F)cc1 0.3%
CCOc1ccccc1NC(=O)Nc1cc(OC)ccc1OC -1.2%
CC(=O)c1ccc(S(=O)(=O)NCc2nnnn2-c2ccccc2)cc1 -2.8%
Cc1cc(NC(=O)CSc2nc3ccccc3n2CC(C)C)no1 -5.9%
O=C1c2ccccc2S(=O)(=O)c2cc(N3CCN(c4ccccn4)CC3)ccc21 2.2%
COc1ccc(CCC(=O)c2ccc(OC)cc2)cc1 -4%
O=C(NNC(=S)NCc1ccccc1)c1ccc(OC(F)F)cc1 -6%
CC1(C)C2CC=C(/C=N/NC(=O)C3CC3)C1C2 (stereo unspecified) -2.2%
S=C(Nc1cccc(Cl)c1)Nc1ccc2cn[nH]c2c1 -0.1%
O=C(CSc1nc2ccccc2[nH]1)N/N=C/C=C\c1ccccc1[N+](=O)[O-] -6.1%
OC1CN=C2Sc3ccccc3N2C1 (stereo unspecified) -3.5%
CC(=O)c1cccc(NC(=O)COc2ccc(S(=O)(=O)N3CCOCC3)cc2)c1 -1.5%
Cn1cc(CN2CCC(C(O)CCc3ccccc3)CC2)c(-c2ccccc2F)n1 (stereo unspecified) -5.9%
CN(Cc1ccc(F)cc1Cl)S(=O)(=O)c1cccs1 -6.4%
COc1ccccc1OCc1ccc(C(=O)N2CCN(C)CC2)o1 -0.1%
COc1cccc(CNC(=O)CCC2CCCN(C(=O)c3ccoc3C)C2)c1 (stereo unspecified) -6.4%
